# Inconclusive results are not listed. Active and inactive are the calls of the source. Rule for the calls: active = hit-call score of the fitted dose curve at least 0.9, where 1 is the maximum; inconclusive = response in the unintended direction; inactive = score below 0.9.
# What was measured:
# [1] = target: Cellular tumor antigen p53 (Homo sapiens) (UniProt P04637); test: TOX21_p53_BLA_p2_ratio: Tox21 HCT-116 p53 Agonism Beta-lactamase Assay, Ratio, Phase 2 (AID 2283592)
# Outline: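 Readout: blue/green (460/530 nm) FRET emission ratio after 2 h CCF4-AM loading at room temperature, excitation 405 nm. HCT116 p53 bla cells, 16 h compound exposure at 37C, 5% CO2; agonist direction fitted against DMSO baseline.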
# [2] = target: Cellular tumor antigen p53 (Homo sapiens) (UniProt P04637); test: TOX21_p53_BLA_p3_ratio: Tox21 HCT-116 p53 Agonism Beta-lactamase Assay, Ratio, Phase 3 (AID 2283596)
# Outline: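 Cells were seeded at 4000/well, rested 5 h at 37C, then dosed with DMSO compound solutions (217-fold dilution) for 16 h. CCF4-AM substrate was loaded for 2 h at room temperature, and the 460/530 nm emission ratio was fitted for gain of signal versus DMSO.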
# [3] = TOX21_p53_BLA_p2_viability: Viability Assessment in the Tox21 HCT-116 p53 Agonism Beta-lactamase Assay, Phase 2 (AID 2283591);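 note: actives lower the ATP signal meaning cytotoxicity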
# Outline: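 HCT116 p53-bla cells, 4000/well, dosed after 5 h plating (217-fold dilution of DMSO stocks) and incubated 16 h at 37C. Viability taken as cellular ATP by CellTiter-Glo luminescence after 30 min RT; signal loss marks cytotoxicity.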
# [4] = TOX21_p53_BLA_p3_viability: Viability Assessment in the Tox21 HCT-116 p53 Agonism Beta-lactamase Assay, Phase 3 (AID 2283593);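 note: cells exposed to compound for 16 h before reading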
# Outline: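 HCT116 cells, 4000/well, dosed 5 h after plating by pin transfer (217-fold dilution from DMSO stock) and incubated 16 h at 37C, 5% CO2. Viability read as ATP luminescence with CellTiter-Glo after 30 min at room temperature.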
# [5] = TOX21_p53_BLA_p4_viability: Viability Assessment in the Tox21 HCT-116 p53 Agonism Beta-lactamase Assay, Phase 4 (AID 2283597);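 note: hits lower the luminescence signal meaning cytotoxicity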
# Outline: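 ATP content by CellTiter-Glo luminescence, 30 min RT, read after the beta-lactamase ratio step. Cells: HCT116, 4000/well, compound added after 5 h, exposure 16 h at 37C. Signal loss = reduced viability.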
# Chain of Cellular tumor antigen p53 (Homo sapiens) (P04637 whole entry, looked up): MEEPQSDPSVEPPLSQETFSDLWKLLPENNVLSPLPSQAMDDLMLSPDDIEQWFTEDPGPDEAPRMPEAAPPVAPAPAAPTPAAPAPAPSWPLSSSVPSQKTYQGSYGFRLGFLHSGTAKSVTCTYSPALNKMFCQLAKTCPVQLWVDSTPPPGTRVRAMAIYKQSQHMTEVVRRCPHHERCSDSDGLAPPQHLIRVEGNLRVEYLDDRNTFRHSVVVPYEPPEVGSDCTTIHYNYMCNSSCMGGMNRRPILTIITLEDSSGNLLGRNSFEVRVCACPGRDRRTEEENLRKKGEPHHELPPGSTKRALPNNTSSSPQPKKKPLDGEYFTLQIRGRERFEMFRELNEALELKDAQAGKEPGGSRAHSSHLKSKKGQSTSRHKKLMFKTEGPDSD
structure (smiles),measurement,setting,value
CCCCCC1CCC(=O)O1 (stereo not drawn),outcome,[1],inactive
same,outcome,[2],inactive
O=S(=O)(O)c1cc(O)c(O)c(S(=O)(=O)O)c1,outcome,[3],inactive
same,outcome,[1],inactive
same,outcome,[4],inactive
same,outcome,[5],inactive
CCC(C)(CCCC(C)C)OC(C)=O (stereo not drawn),outcome,[1],inactive
same,outcome,[5],inactive
O=C(Nc1cccc(Cl)c1)OCC#CCCl,AC50,[3],67.5 µM (active)
same,AC50,[1],19.9 µM (active)
same,AC50,[4],69.2 µM (active)
same,AC50,[2],13.4 µM (active)
same,AC50,[5],56.1 µM (active)
C[Si]1(C)N[Si](C)(C)N[Si](C)(C)N1,outcome,[3],inactive
same,outcome,[1],inactive
same,outcome,[2],inactive
same,outcome,[5],inactive
CC(C)=CC(=O)O,outcome,[3],inactive
same,outcome,[4],inactive
same,outcome,[2],inactive
CC1=CC(=O)[C@H]2C[C@@H]1C2(C)C,outcome,[1],inactive
same,outcome,[4],inactive
same,outcome,[2],inactive
same,outcome,[5],inactive
C=COCC1CCC(COC=C)CC1 (stereo not drawn),outcome,[2],inactive
CCCCOC(=O)C(C)OC(=O)CCC (stereo not drawn),outcome,[3],inactive
same,outcome,[1],inactive
same,outcome,[2],inactive
CC(=O)c1cccnc1,outcome,[1],inactive
same,outcome,[5],inactive
CCCC(O)C(CC)CO (stereo not drawn),outcome,[1],inactive
same,outcome,[4],inactive
same,outcome,[5],inactive
CC(=O)Oc1c(C)c(C)c2c(c1C)CC[C@@](C)(CCC[C@H](C)CCC[C@H](C)CCCC(C)C)O2,outcome,[1],inactive
same,outcome,[4],inactive
same,outcome,[2],inactive
same,outcome,[5],inactive
CC(C)COC(=O)c1ccccc1,outcome,[1],inactive
same,outcome,[4],inactive
same,outcome,[2],inactive
CC(C)(C)c1cccc(O)c1,outcome,[1],inactive
N#CCCCC(C#N)CCC#N (stereo not drawn),outcome,[1],inactive
same,outcome,[4],inactive
same,outcome,[5],inactive
NCCCOCCOCCOCCCN,outcome,[3],inactive
same,outcome,[1],inactive
same,outcome,[4],inactive
same,outcome,[2],inactive
same,outcome,[5],inactive
CCCCC1CCCCC(=O)O1 (stereo not drawn),outcome,[3],inactive
same,outcome,[4],inactive
same,outcome,[2],inactive
same,outcome,[5],inactive
CC(C)=CCCC(C)=CC(=O)O,outcome,[3],inactive
same,outcome,[4],inactive
same,outcome,[2],inactive
CC(C)CCCC(C)(C)O,outcome,[4],inactive
CCC(C)COC(=O)CC(C)C (stereo not drawn),outcome,[3],inactive
same,outcome,[1],inactive
same,outcome,[4],inactive
same,outcome,[2],inactive
same,AC50,[5],46.1 µM (active)
C1=COCCC1,outcome,[1],inactive
CN(C)CCCNCCCN(C)C,outcome,[1],inactive
same,outcome,[4],inactive
same,outcome,[5],inactive
O=C(O)c1cc(C(=O)O)c(C(=O)O)cc1C(=O)O,outcome,[1],inactive
same,outcome,[2],inactive
CCO[Si](CC)(OCC)OCC,outcome,[1],inactive
same,outcome,[4],inactive
same,outcome,[2],inactive
CC1=CCC(=C(C)C)CC1,outcome,[3],inactive
same,outcome,[4],inactive
CNC(=C[N+](=O)[O-])NCCSCc1ccc(CN(C)C)o1,outcome,[3],inactive
same,outcome,[1],inactive
same,outcome,[4],inactive
same,outcome,[5],inactive
CCC(=O)OC(C)(C)C1CC=C(C)CC1 (stereo not drawn),outcome,[1],inactive
same,outcome,[4],inactive
same,outcome,[2],inactive
same,outcome,[5],inactive
c1ccc(-c2nn[nH]n2)cc1,outcome,[1],inactive
same,outcome,[4],inactive
same,outcome,[2],inactive
CCCCC(CC)COC(=O)COc1ccc(Cl)cc1C (stereo not drawn),outcome,[1],inactive
same,outcome,[4],inactive
same,outcome,[2],inactive
same,outcome,[5],inactive
C=CCS(=O)(=O)O,outcome,[1],inactive
same,outcome,[4],inactive
same,outcome,[2],inactive
CCOC(=O)CCCCCCCCC(=O)OCC,outcome,[1],inactive
same,outcome,[2],inactive
CCCCCCCCCCCCS,outcome,[3],inactive
same,outcome,[1],inactive
same,outcome,[4],inactive
same,outcome,[2],inactive
same,outcome,[5],inactive
COC(=O)c1cccc(C(=O)OC)c1,outcome,[1],inactive
same,outcome,[4],inactive
same,outcome,[5],inactive
C=CC(C)(CCC=C(C)C)OC(=O)CC (stereo not drawn),outcome,[1],inactive
same,outcome,[2],inactive

# Reference: PubChem BioAssay (EPA / NIEHS)
